# Measurements: the supplement of paper PMC11732987, “Enantioselective OTUD7B fragment discovery through chemoproteomics screening and high-throughput optimisation” (Communications Chemistry, 2025)
# A number with no mark means an inactive call.
# How the values were obtained:
# Assay in all cases: log2 ratio of Biotin-Ahx-Ub-VS probe labelling (fragment/DMSO); higher = less target engagement (more negative = stronger competition), active = hit call of the paper (q ≤ 0.05, log2 ratio ≤ -1)
# Settings in all cases: compound concentration: 200 uM; treatment time: 3 h
# OTUD6B = molecular target: T1, OTUD6B (UniProt Q8N6M0)
# T1 sequence (whole entry): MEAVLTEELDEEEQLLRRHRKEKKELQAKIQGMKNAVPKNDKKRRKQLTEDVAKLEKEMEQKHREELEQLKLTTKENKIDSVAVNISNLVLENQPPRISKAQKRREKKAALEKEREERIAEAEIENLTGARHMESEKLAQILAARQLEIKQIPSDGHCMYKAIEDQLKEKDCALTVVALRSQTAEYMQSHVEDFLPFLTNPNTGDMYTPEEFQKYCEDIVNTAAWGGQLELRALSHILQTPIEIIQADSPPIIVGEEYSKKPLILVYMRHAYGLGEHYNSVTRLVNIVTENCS
# How it was run: (§1)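 HEK293T lysate (495 µg per sample, in Tris/CHAPS/IGEPAL buffer with protease inhibitors) was exposed in triplicate for 3 h to fragment at 200 µM or to vehicle, then to Biotin-Ahx-Ub-VS at 0.5 µM final for 1 h. Labelled DUBs were enriched on NeutrAvidin, digested with LysC and trypsin, and analysed by diaPASEF LC-MS/MS. Spectronaut label-free quantities were normalised to the global median, and values are average log2 ratios of fragment over vehicle from an unpaired t-test. Only proteins with ≥2 unique peptides were used.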
# OTUD7B = molecular target: T2, OTUD7B (UniProt Q6GQQ9)
# T2 sequence (whole entry): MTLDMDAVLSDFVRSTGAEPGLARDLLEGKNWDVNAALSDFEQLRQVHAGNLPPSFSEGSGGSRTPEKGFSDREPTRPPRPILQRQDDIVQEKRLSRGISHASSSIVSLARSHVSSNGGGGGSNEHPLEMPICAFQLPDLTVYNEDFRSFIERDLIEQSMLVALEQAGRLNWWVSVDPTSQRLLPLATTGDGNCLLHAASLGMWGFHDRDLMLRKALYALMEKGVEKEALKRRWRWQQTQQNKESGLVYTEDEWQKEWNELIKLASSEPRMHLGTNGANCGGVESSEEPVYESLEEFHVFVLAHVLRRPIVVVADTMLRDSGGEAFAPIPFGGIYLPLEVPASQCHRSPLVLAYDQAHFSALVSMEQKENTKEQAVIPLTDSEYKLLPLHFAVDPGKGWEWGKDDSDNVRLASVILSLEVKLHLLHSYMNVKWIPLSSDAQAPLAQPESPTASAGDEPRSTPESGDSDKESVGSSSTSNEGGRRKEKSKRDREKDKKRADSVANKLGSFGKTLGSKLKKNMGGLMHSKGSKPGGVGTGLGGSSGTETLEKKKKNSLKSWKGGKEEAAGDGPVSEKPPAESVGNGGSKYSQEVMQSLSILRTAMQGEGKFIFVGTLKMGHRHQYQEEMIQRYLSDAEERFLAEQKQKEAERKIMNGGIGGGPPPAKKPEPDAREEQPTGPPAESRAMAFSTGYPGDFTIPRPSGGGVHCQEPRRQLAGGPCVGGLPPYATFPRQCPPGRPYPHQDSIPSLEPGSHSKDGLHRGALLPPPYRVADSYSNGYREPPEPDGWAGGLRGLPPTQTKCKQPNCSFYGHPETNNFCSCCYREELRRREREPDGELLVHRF
# How it was run: as §1
# PRPF8 = PRPF8 (UniProt Q6P2Q9)
# How it was run: as §1
# PSMD7 = molecular target: T3, PSMD7 (UniProt P51665)
# T3 sequence (whole entry): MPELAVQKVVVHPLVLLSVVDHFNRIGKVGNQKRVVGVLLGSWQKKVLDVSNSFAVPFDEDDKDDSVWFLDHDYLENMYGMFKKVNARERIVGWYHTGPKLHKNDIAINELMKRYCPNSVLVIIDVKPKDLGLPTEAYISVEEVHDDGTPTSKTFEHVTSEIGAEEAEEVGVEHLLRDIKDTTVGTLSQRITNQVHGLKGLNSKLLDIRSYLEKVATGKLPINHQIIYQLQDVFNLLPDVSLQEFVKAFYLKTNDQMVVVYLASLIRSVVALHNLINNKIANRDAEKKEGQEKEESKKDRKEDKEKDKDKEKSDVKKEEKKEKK
# How it was run: as §1
# UCHL1 = UCHL1 (UniProt P09936)
# Sequence of UCHL1 (P09936 whole entry, looked up): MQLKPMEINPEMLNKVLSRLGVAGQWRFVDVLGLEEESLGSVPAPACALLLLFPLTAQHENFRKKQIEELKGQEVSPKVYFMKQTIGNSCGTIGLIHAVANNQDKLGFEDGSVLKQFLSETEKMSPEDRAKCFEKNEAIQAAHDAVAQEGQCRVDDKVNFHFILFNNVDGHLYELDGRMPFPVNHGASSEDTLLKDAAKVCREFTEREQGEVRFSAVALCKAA
# How it was run: as §1
# UCHL3 = molecular target: T4, UCHL3 (UniProt P15374)
# T4 sequence (whole entry): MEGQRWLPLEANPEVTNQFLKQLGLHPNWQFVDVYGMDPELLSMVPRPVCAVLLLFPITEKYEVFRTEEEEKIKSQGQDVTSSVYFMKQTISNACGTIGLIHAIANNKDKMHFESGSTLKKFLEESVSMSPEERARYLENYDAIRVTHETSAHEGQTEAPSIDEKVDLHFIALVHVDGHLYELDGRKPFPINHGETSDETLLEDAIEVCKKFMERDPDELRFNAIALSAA
# How it was run: as §1
# UCHL5 = molecular target: T5, UCHL5 (UniProt Q9Y5K5)
# T5 sequence (whole entry): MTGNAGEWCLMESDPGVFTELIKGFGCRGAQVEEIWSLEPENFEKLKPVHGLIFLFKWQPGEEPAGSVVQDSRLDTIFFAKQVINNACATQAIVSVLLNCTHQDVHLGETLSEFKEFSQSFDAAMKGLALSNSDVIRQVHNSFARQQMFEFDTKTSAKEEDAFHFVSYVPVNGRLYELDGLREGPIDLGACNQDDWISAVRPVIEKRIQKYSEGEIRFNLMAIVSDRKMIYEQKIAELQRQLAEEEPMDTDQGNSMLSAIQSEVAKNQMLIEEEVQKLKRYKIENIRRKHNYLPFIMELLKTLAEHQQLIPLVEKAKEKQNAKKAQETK
# How it was run: as §1
# USP10 = USP10 (UniProt Q14694)
# Sequence of USP10 (Q14694 whole entry): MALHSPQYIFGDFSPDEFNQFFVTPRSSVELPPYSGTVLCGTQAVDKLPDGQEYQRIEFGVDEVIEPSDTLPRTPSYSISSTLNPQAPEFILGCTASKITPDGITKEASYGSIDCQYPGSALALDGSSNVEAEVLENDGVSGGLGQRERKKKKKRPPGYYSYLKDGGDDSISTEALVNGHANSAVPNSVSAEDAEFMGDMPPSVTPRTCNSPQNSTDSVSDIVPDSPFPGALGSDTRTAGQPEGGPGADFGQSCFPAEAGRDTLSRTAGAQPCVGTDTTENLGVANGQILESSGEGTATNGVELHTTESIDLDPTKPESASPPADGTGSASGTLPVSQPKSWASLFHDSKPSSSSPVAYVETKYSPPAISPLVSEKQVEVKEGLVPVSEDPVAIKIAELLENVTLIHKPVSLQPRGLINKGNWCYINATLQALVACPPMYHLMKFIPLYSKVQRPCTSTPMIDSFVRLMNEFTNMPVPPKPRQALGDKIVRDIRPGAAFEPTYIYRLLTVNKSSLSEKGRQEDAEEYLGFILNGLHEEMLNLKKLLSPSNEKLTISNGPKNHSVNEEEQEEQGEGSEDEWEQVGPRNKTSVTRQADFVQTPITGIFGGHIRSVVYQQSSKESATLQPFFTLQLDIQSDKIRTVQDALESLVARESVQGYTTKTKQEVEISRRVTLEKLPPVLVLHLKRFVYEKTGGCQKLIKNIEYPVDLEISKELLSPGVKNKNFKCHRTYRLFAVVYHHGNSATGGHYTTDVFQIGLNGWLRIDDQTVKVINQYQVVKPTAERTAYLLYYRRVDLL
# How it was run: as §1
# USP15 = molecular target: T6, USP15 (UniProt Q9Y4E8)
# T6 sequence (whole entry): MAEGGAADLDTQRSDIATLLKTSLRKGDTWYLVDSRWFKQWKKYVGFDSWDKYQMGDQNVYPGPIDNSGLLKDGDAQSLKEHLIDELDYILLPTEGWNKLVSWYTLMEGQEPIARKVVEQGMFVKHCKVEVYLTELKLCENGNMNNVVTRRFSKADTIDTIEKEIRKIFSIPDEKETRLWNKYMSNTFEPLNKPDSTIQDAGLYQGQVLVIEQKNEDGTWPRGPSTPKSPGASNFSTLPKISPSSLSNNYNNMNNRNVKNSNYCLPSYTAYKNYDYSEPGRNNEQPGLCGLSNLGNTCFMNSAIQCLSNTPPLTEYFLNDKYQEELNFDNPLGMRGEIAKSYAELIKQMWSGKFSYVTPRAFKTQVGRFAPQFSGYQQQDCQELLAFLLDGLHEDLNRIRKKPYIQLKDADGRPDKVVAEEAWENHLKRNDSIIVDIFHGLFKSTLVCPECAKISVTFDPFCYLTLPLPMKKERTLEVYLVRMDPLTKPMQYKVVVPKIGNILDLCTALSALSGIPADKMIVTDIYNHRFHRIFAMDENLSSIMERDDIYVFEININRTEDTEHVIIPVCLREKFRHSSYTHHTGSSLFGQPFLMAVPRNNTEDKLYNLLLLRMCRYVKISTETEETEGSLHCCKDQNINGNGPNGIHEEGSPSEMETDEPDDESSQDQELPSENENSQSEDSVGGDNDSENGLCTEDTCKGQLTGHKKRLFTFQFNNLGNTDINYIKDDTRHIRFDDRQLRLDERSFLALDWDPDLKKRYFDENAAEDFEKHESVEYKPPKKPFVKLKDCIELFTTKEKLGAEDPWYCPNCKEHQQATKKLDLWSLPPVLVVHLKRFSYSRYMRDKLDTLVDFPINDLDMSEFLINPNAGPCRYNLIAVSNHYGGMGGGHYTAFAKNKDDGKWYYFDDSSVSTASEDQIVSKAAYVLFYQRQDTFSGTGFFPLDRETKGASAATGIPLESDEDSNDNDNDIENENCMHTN
# How it was run: as §1
# USP16 = USP16 (UniProt Q9Y5T5)
# Sequence of USP16 (Q9Y5T5 whole entry, looked up): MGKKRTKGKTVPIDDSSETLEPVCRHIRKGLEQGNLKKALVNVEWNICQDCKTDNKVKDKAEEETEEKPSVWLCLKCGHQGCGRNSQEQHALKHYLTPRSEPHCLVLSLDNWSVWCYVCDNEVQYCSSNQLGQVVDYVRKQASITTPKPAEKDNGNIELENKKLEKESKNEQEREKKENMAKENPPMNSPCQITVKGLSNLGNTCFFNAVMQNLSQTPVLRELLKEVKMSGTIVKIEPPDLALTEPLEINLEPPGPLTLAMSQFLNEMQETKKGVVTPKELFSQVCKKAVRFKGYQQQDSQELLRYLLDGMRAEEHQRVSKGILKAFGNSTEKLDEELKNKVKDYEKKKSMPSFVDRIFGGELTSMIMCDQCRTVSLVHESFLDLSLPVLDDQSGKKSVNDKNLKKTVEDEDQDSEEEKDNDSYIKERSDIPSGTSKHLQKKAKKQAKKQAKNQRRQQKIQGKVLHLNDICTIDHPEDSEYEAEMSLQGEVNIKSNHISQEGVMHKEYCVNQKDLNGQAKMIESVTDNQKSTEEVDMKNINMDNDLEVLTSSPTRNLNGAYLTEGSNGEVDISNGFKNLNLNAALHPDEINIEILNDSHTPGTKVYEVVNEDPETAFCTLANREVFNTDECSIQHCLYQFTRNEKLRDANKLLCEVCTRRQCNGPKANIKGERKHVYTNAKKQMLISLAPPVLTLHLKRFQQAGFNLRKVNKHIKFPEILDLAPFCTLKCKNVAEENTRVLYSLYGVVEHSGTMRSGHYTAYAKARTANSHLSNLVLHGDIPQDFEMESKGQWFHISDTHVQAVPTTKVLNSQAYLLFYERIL
# How it was run: as §1
smiles,measurement,setting,value
Cc1n[nH]c2c1CN(C(=O)CCl)CC2,log2 ratio of Biotin-Ahx-Ub-VS probe labelling,OTUD6B,-0.715
same,log2 ratio of Biotin-Ahx-Ub-VS probe labelling,OTUD7B,-1.53 (active)
same,log2 ratio of Biotin-Ahx-Ub-VS probe labelling,PRPF8,0.0355
same,log2 ratio of Biotin-Ahx-Ub-VS probe labelling,PSMD7,-0.368
same,log2 ratio of Biotin-Ahx-Ub-VS probe labelling,UCHL1,-1.15
same,log2 ratio of Biotin-Ahx-Ub-VS probe labelling,UCHL3,-0.699
same,log2 ratio of Biotin-Ahx-Ub-VS probe labelling,UCHL5,-0.886
same,log2 ratio of Biotin-Ahx-Ub-VS probe labelling,USP10,-0.519
same,log2 ratio of Biotin-Ahx-Ub-VS probe labelling,USP15,-0.982
same,log2 ratio of Biotin-Ahx-Ub-VS probe labelling,USP16,-0.207
